Test results taken from the supplement of paper PMC6555819.

Key:
Assay in all cases: PBM binding z-score (relative to random genomic background probes); higher = stronger binding; sequences stand for … in GC…GCGATTGACAGCGTAGAATGAAGG
[1] = system: FXR:RXRa (NR concentration 270 nM, RXRa partner concentration 90 nM)
Outline: (§1)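 Probes were double-stranded and carried 34-nt variable regions with direct-repeat seeds, single-nucleotide variants, half-site ablations and random human genomic background sequences, printed on custom Agilent 4×180K protein-binding microarrays. Arrays were incubated 1 h with ligand-free nuclear receptor dimers in PBS pH 7.4, 2% milk, 0.02% Triton X-100, 1 mM DTT, 0.2 mg/mL BSA and 0.4 mg/ml salmon testes DNA. Antibodies against each partner (one per run) detected binding, and scanned fluorescence was regression-normalized. Binding z-scores use the random background probes as reference.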

[2] = system: LXRa:RXRa (NR concentration 270 nM, RXRa partner concentration 90 nM)
Outline: as §1

[3] = system: LXRa homodimer (NR concentration 270 nM)
Outline: as §1

[4] = system: LXRb:RXRa (NR concentration 270 nM, RXRa partner concentration 90 nM)
Outline: as §1

[5] = system: LXRb homodimer (NR concentration 270 nM)
Outline: as §1

[6] = system: PPARa:RXRa (NR concentration 270 nM, RXRa partner concentration 90 nM)
Outline: as §1

[7] = system: PPARg:RXRa (NR concentration 180 nM, RXRa partner concentration 90 nM)
Outline: as §1

[8] = system: PPARg:RXRa 270nM:90nM, anti-RXR (NR concentration 270 nM, RXRa partner concentration 90 nM)
Outline: as §1

[9] = system: PPARg:RXRa 30nM:10nM, anti-RXR (NR concentration 30 nM, RXRa partner concentration 10 nM)
Outline: as §1

[10] = system: PPARg:RXRa 90nM:30nM, anti-RXR (NR concentration 90 nM, RXRa partner concentration 30 nM)
Outline: as §1

[11] = system: PPARg:RXRa DBDmut IVT, anti-RXR (DBD mutation: RXRa K156A/R161A, NR concentration 270 nM, RXRa partner concentration 90 nM)
Outline: as §1

[12] = system: PPARg:RXRa IVT, anti-PPARg (NR concentration 270 nM, RXRa partner concentration 90 nM)
Outline: as §1

[13] = system: PPARg DBDmut:RXRa IVT, anti-PPARg (DBD mutation: PPARg1 K132A/R137A, NR concentration 270 nM, RXRa partner concentration 90 nM)
Outline: as §1

[14] = system: PPARg DBDmut IVT, anti-PPARg (DBD mutation: PPARg1 K132A/R137A, NR concentration 270 nM)
Outline: as §1

[15] = system: PPARg homodimer (NR concentration 180 nM)
Outline: as §1

[16] = system: PXR:RXRa (NR concentration 270 nM, RXRa partner concentration 90 nM)
Outline: as §1

[17] = system: PXR homodimer (NR concentration 270 nM)
Outline: as §1

[18] = system: RARa:RXR (NR concentration 270 nM, RXRa partner concentration 90 nM)
Outline: as §1

[19] = system: RARa homodimer (NR concentration 270 nM)
Outline: as §1

[20] = system: RARb:RXRa (NR concentration 270 nM, RXRa partner concentration 90 nM)
Outline: as §1

| Sequence | PBM binding z-score [1] | PBM binding z-score [2] | PBM binding z-score [3] | PBM binding z-score [4] | PBM binding z-score [5] | PBM binding z-score [6] | PBM binding z-score [7] | PBM binding z-score [8] | PBM binding z-score [9] | PBM binding z-score [10] | PBM binding z-score [11] | PBM binding z-score [12] | PBM binding z-score [13] | PBM binding z-score [14] | PBM binding z-score [15] | PBM binding z-score [16] | PBM binding z-score [17] | PBM binding z-score [18] | PBM binding z-score [19] | PBM binding z-score [20] |
| --- | --- | --- | --- | --- | --- | --- | --- | --- | --- | --- | --- | --- | --- | --- | --- | --- | --- | --- | --- | --- |
| TCTTGGAGATCAAAGGTTAAGAAAGCCGAAGCCT | 2.17 | 2.17 | -0.196 | 2.2 | -0.93 | 4.34 | 5.56 | 6.62 | 5.5 | 7 | 1.05 | 2.18 | -0.186 | -0.682 | 0.267 | 2.44 | -0.521 | 3.89 | -0.387 | 1.9 |
| CGTCAAAGTTCAAGGAAACGTAACAGAAAGCAGC | 5.45 | 5.15 | 1.92 | 2.97 | 0.958 | 4.11 | 3.58 | 4.4 | 1.69 | 3.29 | 0.0711 | 1.12 | 0.307 | 1.1 | 1.84 | 3.45 | 1.73 | 2.73 | 1.33 | 5 |
| CCGACTGGGGCATAACGTTACCATAAGCCAGCCC | -0.396 | -0.323 | -0.401 | -0.205 | -1.06 | 0.0712 | 0.89 | 0.484 | -0.471 | 0.117 | 2.66 | 1.66 | -0.938 | -1.07 | -0.33 | -0.824 | -0.237 | -0.522 | 0.566 | 0.162 |
| CGCCCAAGGTCAAAGGTCAGTGAAGAGATGACGG | 8.13 | 6.57 | 3.09 | 6.44 | 1.72 | 7.07 | 10.1 | 8.16 | 7.42 | 8.6 | 3.58 | 5.36 | 0.645 | 0.0371 | 3.28 | 7.03 | 1.41 | 8.49 | 1.99 | 6.04 |
| GCTAGCAGGCCATTGGGGTCACTCAATGACGGGC | 2.93 | 2.47 | -0.298 | 3.06 | -0.749 | 4.28 | 1.95 | 3.1 | 0.521 | 2.17 | 0.93 | 2.42 | -0.918 | -0.85 | 1.48 | 5.48 | 8.59 | 5.19 | -0.69 | 3.01 |
| CGAACTAGGTCAAGCACAGTGAATCTCCGCACGC | 4.1 | 2.35 | 0.195 | 1.67 | -0.136 | 4.74 | 7.62 | 6.72 | 4.49 | 6.09 | 8.33 | 8.4 | 5.79 | 3.74 | 2.82 | 1.18 | -0.61 | 2.31 | 0.512 | 3.98 |
| TCTTGTAGATCACAGGTTAAGAAAGCCGAAGCCT | 0.701 | 0.575 | -0.161 | 0.714 | -0.0792 | 2.09 | 2.74 | 4.44 | 3.81 | 4.64 | 2.16 | 1.8 | 0.9 | 0.0684 | 0.447 | 0.186 | -0.359 | 0.737 | -0.789 | 0.464 |
| TCTATTAGTTGAAGGGCACCCGACGAGTCCGTTT | 0.72 | 0.953 | 0.3 | 0.709 | 0.846 | 0.943 | 0.172 | 2 | 3.71 | 2.96 | 2.29 | 0.553 | 0.299 | 1.3 | 1.25 | 0.824 | 1 | 0.844 | 1.45 | 1.36 |
| GATACAGGGTCAGCTATAGGCCAGAGTATGGAAA | 4.11 | 2.57 | -0.223 | 2.13 | -0.306 | 4.24 | 3.43 | 3.17 | 0.857 | 2.08 | 1.05 | 2.31 | 0.261 | 0.123 | 1.68 | 2.14 | -0.0446 | 3.35 | 0.261 | 4.02 |
| CCTCCAAGGTCAAAGGTCAGTGAAGAGATGACGG | 8.2 | 6.83 | 3.53 | 6.63 | 1.95 | 7.19 | 10.5 | 8.79 | 8.47 | 9.3 | 3.51 | 5.62 | 0.87 | -0.101 | 3.71 | 6.78 | 2.06 | 8.62 | 3.07 | 6.03 |
| CGTCAAAGTTCAAGGTAACTTAACAGAAAGCAGC | 6.07 | 5.46 | 2.56 | 3.35 | 0.919 | 4.5 | 4.23 | 4.97 | 1.81 | 3.84 | 0.535 | 1.52 | 0.657 | 0.0202 | 2.33 | 3.79 | 2.37 | 3.17 | 1.69 | 4.89 |
| TCTCGGAGGACGCGAAGGTCAGAGCTTTCCAGAG | 0.524 | 0.815 | -0.319 | 0.715 | -1.33 | 1.69 | -0.182 | 1.06 | 1.62 | 1.21 | 0.846 | -0.0947 | -1.23 | -1.47 | 0.0628 | 1.33 | -0.286 | 1.61 | -0.357 | 2.7 |
| CGAACTAGGTCAAAGACAGTGAATCTCCGCACGC | 3.64 | 2.39 | 0.268 | 1.66 | 0.166 | 4.8 | 7.47 | 6.52 | 4.4 | 6.21 | 8.07 | 8.21 | 4.15 | 2.23 | 1.24 | 1.06 | 0.0351 | 1.82 | 0.463 | 3.74 |
| TCGAGTAGGTTAGTCGGGGCATTCTGCCAACATA | -0.351 | -0.585 | -0.552 | 0.145 | -0.607 | 0.377 | -0.424 | 0.587 | 0.946 | 0.676 | 2.38 | 1.64 | -0.758 | -0.515 | -0.211 | -0.103 | -0.171 | -0.0333 | -0.547 | 0.287 |
| TAGCTTAGGTCAGATCGGGCCAGTATACGCTATA | 2 | 1.41 | -0.333 | 0.69 | 0.0114 | 1.96 | 0.531 | 0.891 | 0.0799 | 0.412 | -0.166 | 0.996 | 0.561 | -0.217 | 0.322 | 1.24 | -0.17 | 1.68 | -0.0696 | 3.54 |
| GCAGACAGGTGAAACGCAGGTAGCTCAGGGTGGC | -0.298 | -0.318 | -0.974 | -0.61 | -1.08 | 0.412 | 0.213 | -0.178 | -0.645 | -0.382 | 1.07 | 0.347 | -0.762 | -0.471 | -0.599 | -0.573 | -0.785 | -0.358 | -0.976 | 0.536 |
| CCTTACCGGTCACGAGGTTATAGCACGACGAGCG | 2.69 | 3.04 | 2 | 2 | 0.699 | 2.85 | 2.12 | 2.07 | 0.437 | 1.06 | 1.09 | 2.32 | 0.31 | 0.533 | 2.18 | 1.92 | 0.733 | 2.66 | 1.45 | 3.73 |
